{"source": "the antibiotic and cytotoxicity screens of Wong et al. (2023)", "note": "Among all 39,000 compounds or so, about 3,300 (8.5%) were called active. For the sample, actives were picked, then their nearest neighbours and some compounds at random.", "data": [{"tested_on": "HepG2", "test": "cytotoxicity call (relative viability < 0.9)", "conditions": "10 µM", "values": [{"smiles": "C[C@@H]1CCCCO[C@@H](CN(C)C(=O)c2ccccc2)[C@H](C)CN([C@H](C)CO)C(=O)c2cc(NC(=O)Nc3ccc(F)cc3)ccc2O1", "cytotoxicity call": "inactive"}, {"smiles": "CCC(=O)N[C@@H]1CC[C@@H](CC(=O)OC)O[C@H]1CO", "cytotoxicity call": "inactive"}, {"smiles": "CC1CCC2C(C)C(OC(=O)CCC(=O)O)OC3OC4(C)CCC1C32OO4", "note": "(configuration not stated)", "cytotoxicity call": "active"}, {"smiles": "CC(=O)O[C@@H]1CC[C@@]2(C)[C@@H](CC[C@]3(C)[C@@H]2C(=O)C=C2[C@@H]4[C@@H](C)[C@H](C)CC[C@]4(C)CC[C@]23C)[C@@]1(C)C(=O)O", "cytotoxicity call": "inactive"}, {"smiles": "Cc1noc(C)c1S(=O)(=O)N(C)C[C@@H]1OCCCC[C@@H](C)Oc2ccc(NC(=O)Nc3ccccc3)cc2C(=O)N([C@@H](C)CO)C[C@@H]1C", "cytotoxicity call": "inactive"}, {"smiles": "Cc1c(C)n2c3c(=O)n(C)c(=O)n(C)c3nc2n1CCO", "cytotoxicity call": "inactive"}, {"smiles": "C[C@H]1CN([C@@H](C)CO)C(=O)c2cc(NS(C)(=O)=O)ccc2O[C@H]1CN(C)Cc1ccc(C(=O)Nc2ccccc2N)cc1", "cytotoxicity call": "inactive"}, {"smiles": "C[C@@H]1CCCCO[C@H](CN(C)Cc2ccc(Cl)c(Cl)c2)[C@@H](C)CN([C@H](C)CO)C(=O)c2cc(NC(=O)CCC(F)(F)F)ccc2O1", "cytotoxicity call": "inactive"}, {"smiles": "CO[C@H]1C[C@H](O[C@@H]2/C(C)=C/C[C@@H]3C[C@@H](C[C@]4(CC[C@H](C)[C@@H](C5CCCCC5)O4)O3)OC(=O)[C@@H]3C=C(C)/C(=N/O)[C@H]4OC/C(=C\\C=C\\[C@@H]2C)[C@]43O)O[C@@H](C)[C@@H]1O", "cytotoxicity call": "active"}, {"smiles": "C[C@@H]1CCCCO[C@@H](CN(C)C(=O)c2ccccc2)[C@@H](C)CN([C@H](C)CO)C(=O)c2cc(NC(=O)Nc3ccc(C(F)(F)F)cc3)ccc2O1", "cytotoxicity call": "active"}, {"smiles": "O=C1NC(=O)/C(=C\\c2ccccc2)N1", "cytotoxicity call": "inactive"}, {"smiles": "C[C@H]1CN([C@@H](C)CO)C(=O)c2cc(/C=C/c3ccccc3)cnc2O[C@@H]1CN(C)C(=O)c1cnccn1", "cytotoxicity call": "inactive"}, {"smiles": "C[C@@H]1CCCCO[C@@H](CN(C)C(=O)Nc2ccc3c(c2)OCO3)[C@H](C)CN([C@H](C)CO)C(=O)c2cc(NC(=O)c3ccncc3)ccc2O1", "cytotoxicity call": "inactive"}, {"smiles": "CCC(=O)Nc1ccc2ccccc2c1", "cytotoxicity call": "inactive"}, {"smiles": "CO[C@H]1CCN(C(=O)CN(C)C)[C@@H]2CCO[C@@H]12", "cytotoxicity call": "inactive"}, {"smiles": "C=CCC[C@@H](Cc1ccc(F)cc1)C(=O)OC[C@H](Cc1c[nH]c2ccccc12)NC(=O)[C@H](CC=C)CC(=O)N(CCO)Cc1ccccc1", "cytotoxicity call": "inactive"}, {"smiles": "CCOC(=O)CN1CCN(C=O)CC1", "cytotoxicity call": "active"}, {"smiles": "C=CCNC(=O)[C@H]1[C@@H]2C(=O)O[C@@H](c3ccccc3)[C@@H](c3ccccc3)N2[C@@H](c2ccccc2OCCO)[C@]12C(=O)Nc1ccc(C#CC3=CCCCC3)cc12", "cytotoxicity call": "inactive"}, {"smiles": "C[C@H](CO)N1C[C@H](C)[C@@H](CN(C)S(C)(=O)=O)Oc2ccc(NC(=O)Nc3ccc(C(F)(F)F)cc3)cc2CC1=O", "cytotoxicity call": "inactive"}, {"smiles": "COC(=O)[C@@H]1C[C@H](C#N)N[C@@H]1c1ccccn1", "cytotoxicity call": "inactive"}, {"smiles": "CCCOc1ccc(C(=O)OCCN(CC)CC)cc1N.Cl", "cytotoxicity call": "inactive"}, {"smiles": "CCC(=C/[C@H](C)C/C=C/C(C)=C/[C@@H](C)C(=O)[C@@H](C)[C@H](O)[C@@H](C)C/C(C)=C/C(=O)O)/C=C/[C@@H]1OC(=O)C=C[C@@H]1C", "cytotoxicity call": "active"}]}]}
